# Hits are enriched below; roughly 4.3% of the tested compounds scored in any of these assays.
# ADAM10 inh: human ADAM10 inhibitors, primary screen, biochemical, QFRET, HTS | Disintegrin and metalloproteinase domain-containing protein 10 (Homo sapiens), O14672 | recombinant ADAM10, EDANS/DABCYL FRET peptide cleavage, 3 h | inhibition, % at 7 µM | actives 0.62% (n = 370,000);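 active = inhibition above a per-campaign cutoff equal to the mean of compounds falling between control-based bounds plus 3 SD, cut at about 20% in these data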
# HGIII-sPLA2 inh: human group III sPLA2 inhibitors, primary screen, biochemical, QFRET, BODIPY PC-A2 liposome substrate; Group 3 secretory phospholipase A2 (Homo sapiens), Q9NZ20; QFRET BODIPY PC-A2 liposome hydrolysis, fluorescence; inhibition, % at 12.2 µM; actives 0.56% (n = 370,000);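 active = inhibition above mean plus 3 SD of compounds lying within the high and low control bounds, cut at about 19% in these data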
# Target sequence (Q9NZ20 whole entry, looked up): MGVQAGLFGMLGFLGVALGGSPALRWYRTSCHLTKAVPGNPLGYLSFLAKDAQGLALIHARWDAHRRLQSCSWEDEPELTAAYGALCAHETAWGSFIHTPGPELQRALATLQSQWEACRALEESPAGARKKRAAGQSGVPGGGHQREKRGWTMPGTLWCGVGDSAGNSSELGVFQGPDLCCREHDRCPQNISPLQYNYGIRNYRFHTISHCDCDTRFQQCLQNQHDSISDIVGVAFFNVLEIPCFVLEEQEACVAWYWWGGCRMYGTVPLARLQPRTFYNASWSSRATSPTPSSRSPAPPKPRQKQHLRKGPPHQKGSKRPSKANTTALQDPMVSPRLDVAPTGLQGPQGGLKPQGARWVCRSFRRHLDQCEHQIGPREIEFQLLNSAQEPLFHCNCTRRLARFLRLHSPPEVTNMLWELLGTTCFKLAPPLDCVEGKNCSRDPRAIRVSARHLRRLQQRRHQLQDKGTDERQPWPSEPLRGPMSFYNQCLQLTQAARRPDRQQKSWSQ
# ADAM17 inh: ADAM17 inhibitors, primary screen, biochemical, QFRET; recombinant ADAM17, EDANS/DABCYL FRET peptide cleavage; inhibition, % at 6.95 µM; actives 0.83% (n = 370,000);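 active = inhibition above the mean of compounds lying between control limits plus 3 SD, set per campaign, cut at about 8.5% in these data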
# FAS-TE inh: FAS thioesterase domain inhibitors, primary screen, biochemical, fluorescence intensity, uHTS; recombinant FAS-TE, OMFH fluorogenic substrate, fluorescence endpoint; inhibition, % at 15 µM; actives 0.67% (n = 360,000);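 active = compounds whose normalised, plate-corrected inhibition of enzyme fluorescence in the single-dose primary screen is 50% or more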
# NR3A LBD binder: binders of NR3A ligand-binding domain, primary screen, biophysical, differential scanning fluorimetry, uHTS. actives 2.5% (n = 340,000). Tm shift relative to glycine control, % at 25 µM. AID 1259313, 2017. NR3A LBD differential scanning fluorimetry, Tm shift; 0% = protein alone, 100% = glycine-bound protein;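 active = melting temperature shift of at least 10% of the positive control shift, at one fixed dose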
# Hits are given with their value; . = inactive; / = no result shown.
SMILES,ADAM10 inh,HGIII-sPLA2 inh,ADAM17 inh,FAS-TE inh,NR3A LBD binder
COc1ccc(NC(=O)c2[nH]c(C)c(C(C)=O)c2C)cc1S(=O)(=O)Nc1ccc(Br)cc1,.,.,.,.,11
CN1C(=O)[C@@]2(O[C@H]3[C@H]4C=C[C@@H]([C@H]5C(=O)N(Cc6ccccc6)C(=O)[C@@H]45)N3C3=C2C(=O)CC3)c2ccccc21,.,.,.,/,/
CCc1ccc(-c2cc(C)no2)cc1S(=O)(=O)NCCCN1CCN(c2ccccc2)CC1,.,.,.,.,.
O=C(CSc1nnc(-c2ccccc2F)n1Cc1ccco1)Nc1ccccc1-c1ccccc1,.,.,.,/,/
CC(=O)Nc1ccc(OCC(=O)c2cc(C)ccc2C)cc1,.,.,.,.,.
CN(C)CCCN(C(=O)c1cc2ccccc2oc1=O)c1nc2ccc(F)cc2s1,.,.,.,.,.
CCOC(=O)c1ccc(NC(=O)CSc2nnc(SCc3cccc4ccccc34)s2)cc1,.,.,.,/,/
O=C(CCCOc1ccc(Cl)cc1Cl)Nc1ccccc1C(=O)O,.,.,.,.,.
C#CCOCCOCCOCCNc1nc(N2CCN(C(=O)CCCCCCCCCCNC(=O)[C@@H](CCC(=O)O)n3cc(CCCCCN)nn3)CC2)nc(N2CCN(C(=O)CCCCCCCCCCNC(=O)[C@H]([C@@H](C)CC)n3cc(CCCCCN)nn3)CC2)n1,/,/,/,.,25.5
CCOC(=O)[C@]12CCCC=C1N(Cc1ccc(OC)cc1)C(=O)[C@@H]2CC(=O)N1CCCC1,.,.,.,/,/
COCCCN1C(=O)[C@H](CC(=O)NCc2ccc(C)o2)[C@]2(C(=O)OC)CCCCC=C12,.,.,.,/,/
O=C(Nc1ccc(S(=O)(=O)N2CCCC2)cc1)c1ccc([N+](=O)[O-])o1,/,/,/,.,27
C/C(=N\Nc1nc(C)cc(-c2ccccc2)n1)c1ccc(O)cc1,.,.,.,.,.
O=C(Cc1ccccc1)Nc1nccs1,.,.,.,.,.
COc1ccc(-c2nnn3c2Cn2c4ccccc4c(=O)n2[C@@H](C)C3)cc1,.,.,.,/,/
O=C(CSc1nnc(-c2ccc(O)cc2)o1)Nc1ccccc1,.,.,.,.,14
CCn1c(SCC(=O)Nc2cccc(NC(C)=O)c2)nc2c([nH]c3ccccc32)c1=O,.,.,.,.,.
Cc1ccc(C(=O)N2CCC(Oc3cccnc3)CC2)c(C)c1,.,.,.,/,/
CC1(C)CC(CC(=O)NC(=S)Nc2ccc([N+](=O)[O-])cc2)C(=O)O1 (configuration not stated),.,.,.,.,10.2
CC1CCN(S(=O)(=O)c2ccc(NC(=O)Cc3ccc(S(=O)(=O)N4CCOCC4)s3)cc2)CC1,.,.,.,.,.
CN(CCCNC(=O)c1cn(C)c2ccc(S(=O)(=O)N(C)C)cc2c1=O)c1ccccc1,.,.,.,.,18.2
O=C(Nc1ccc2nc(-c3cccs3)[nH]c2c1)c1cccs1,.,.,.,.,26
CC(C)NC(=O)N[C@H]1C[C@@H]2O[C@@H](CO)CC[C@@H]2O[C@@H]1CCc1ccc(-c2ccc(F)cc2)cc1,.,.,.,/,/
O=C(Nc1ccc(S(=O)(=O)N2CCCC2)cc1)c1ccc([N+](=O)[O-])cc1,.,.,.,.,27
COc1ccc(/C=C2\C(=O)NC(=S)N2C(=O)c2ccc(C)cc2)cc1,.,.,.,.,.
SMILES,ADAM10 inh,HGIII-sPLA2 inh,ADAM17 inh,FAS-TE inh,NR3A LBD binder
O=C(/C=C/c1ccc(O)c(O)c1)c1ccccc1O,.,.,.,.,25
CCc1cc2c(=O)n(CC(C)C)cnc2s1,.,.,.,.,18.0
Cc1nn(-c2ccccc2)c(/N=C/c2ccc(O)cc2)c1-c1ccccc1,.,.,.,.,26
COc1cccc(Nc2nc(C(N)Cc3ccccc3)cs2)n1 (configuration not stated),.,.,.,.,/
COc1ccc(-n2c(SCC(=O)N(C)C3CCS(=O)(=O)C3)nc3ccc(O)cc3c2=O)cc1OC (configuration not stated),.,.,.,.,14
CC(=O)c1ccc(NC(=O)NC2CCCCN(Cc3ccc(Cl)cc3)C2=O)cc1 (configuration not stated),.,.,.,/,/
O=C(Cc1ccc(Cl)cc1)Nc1cccc(C(=O)Nc2ccccc2C(=O)O)c1,.,.,.,.,13
Nc1nc(-c2ccc(Cl)cc2)c(N=Nc2ccc(S(=O)(=O)N3CCOCC3)cc2)s1,.,.,.,.,17.2
COC(=O)c1cc2c(c3c4cc(C)ccc4n(C(=O)c4ccccc4)c13)C(=O)N(Cc1ccccc1)C2,.,.,.,/,/
O=C(O)c1ccccc1N=Nc1c(O)[nH]c2ccc([N+](=O)[O-])cc12,/,/,/,.,27
COc1ccccc1-c1noc(CCC(=O)Nc2cccc(C)c2)n1,.,.,.,.,13.6
O=C(NC(=S)N1CCOCC1)C12CC3CCC(CC(C3)C1)C2,.,.,.,.,.
COc1ccc(CN(CCN2CCOCC2)C(=O)c2cccc(F)c2F)cc1OC,.,.,.,/,/
C[C@H](CO)N1C[C@H](C)[C@@H](CN(C)C(=O)Nc2ccc3c(c2)OCO3)Oc2c(NC(=O)Nc3ccc4c(c3)OCO4)cccc2C1=O,.,.,.,54.6,.
O=C1[C@H]2[C@@H](c3ccc(F)cc3)N3C(=O)N(c4ccc(Br)cc4)C(=O)[C@@]3(Cc3ccccc3)[C@H]2C(=O)N1C1CCCCC1,.,.,.,92,.
COC(=O)[C@]12C[C@H](CC(=O)NCCCN3CCCC3=O)C(=O)N(Cc3ccc4c(c3)OCO4)C1=C[C@H](C(C)C)O[C@@H]2C1CC1,.,.,.,/,/
Cc1ccc2nc(-c3ccc(NC(=O)CN4C(=O)NC(C)(c5ccc(OC(F)F)cc5)C4=O)cc3)sc2c1 (configuration not stated),.,.,.,.,34.6
O=C(COCc1ccccc1)N1CCC(Oc2cccnc2)CC1,.,.,.,/,/
COC(=O)C1CN(CCO)CCS(=O)(=O)N1Cc1cn(Cc2cccc(Cl)c2)nn1 (configuration not stated),.,.,.,/,/
COc1ccc(C(=O)N2CCC(Oc3cccnc3)CC2)c(OC)c1,.,.,.,/,/
Cc1ccc(/C=C2\SC(=S)N(C(Cc3ccccc3)C(=O)O)C2=O)cc1 (configuration not stated),.,.,.,.,24.1
COC(=O)c1ccc2[nH]c3cccc(/C(=C/c4ccccc4)c4ccccc4)c3c2c1,.,.,.,.,24
Cc1ccc(-c2csc(-c3c[nH]c4ccccc34)n2)c(C)c1,.,.,.,.,24

# Assay outcomes (PubChem)
